What was measured:
Assay in all cases: DAPPL (digital affinity profiling via proximity ligation, sequencing); 10 mM Tris-HCl pH 7.5, 50 mM NaCl, 1 mM DTT, 4% glycerol, room temperature, 30 min; GST-TFs on glutathione beads, 16-mer random dsDNA library, 0.1% formaldehyde crosslink after washing; high values mean tight binding
[1] = molecular target: T1, FLI1 (Homo sapiens, UniProt Q01543 1-452); settings: protein: recombinant; tags: N-terminal GST; dsDNA, one strand shown
T1 sequence: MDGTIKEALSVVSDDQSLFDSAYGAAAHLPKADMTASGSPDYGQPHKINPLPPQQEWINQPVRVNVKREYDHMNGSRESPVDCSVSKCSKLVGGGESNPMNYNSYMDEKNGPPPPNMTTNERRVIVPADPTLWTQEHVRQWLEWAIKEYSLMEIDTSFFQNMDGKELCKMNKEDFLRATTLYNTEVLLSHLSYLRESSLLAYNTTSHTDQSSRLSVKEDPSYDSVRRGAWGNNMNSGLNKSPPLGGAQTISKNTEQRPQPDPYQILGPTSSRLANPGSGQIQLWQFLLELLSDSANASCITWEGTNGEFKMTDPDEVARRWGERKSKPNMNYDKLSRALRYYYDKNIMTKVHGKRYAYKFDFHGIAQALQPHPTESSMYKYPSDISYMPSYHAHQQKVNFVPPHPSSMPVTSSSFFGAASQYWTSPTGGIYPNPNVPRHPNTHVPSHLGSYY
Outline: (§1)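 Pools of DNA-barcoded human transcription factors, expressed in yeast as GST fusions on glutathione beads and combined with a tag-only sample, were incubated with 200 nmole of a 16-mer random double-stranded DNA library. Incubation took 30 min at room temperature in Tris/NaCl/DTT/glycerol buffer and was followed by washing, 0.1% formaldehyde crosslinking, proximity ligation (BsaI/T4 ligase, 1 h, 37 °C), PCR amplification and sequencing on an Illumina NextSeq500. Binding signal is the ratio of a hexamer's read frequency for a factor to its frequency for the tag-only sample.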

[2] = molecular target: T2, ELK1 (Homo sapiens, UniProt P19419 1-428); settings: protein: recombinant; tags: N-terminal GST; dsDNA, one strand shown
T2 sequence: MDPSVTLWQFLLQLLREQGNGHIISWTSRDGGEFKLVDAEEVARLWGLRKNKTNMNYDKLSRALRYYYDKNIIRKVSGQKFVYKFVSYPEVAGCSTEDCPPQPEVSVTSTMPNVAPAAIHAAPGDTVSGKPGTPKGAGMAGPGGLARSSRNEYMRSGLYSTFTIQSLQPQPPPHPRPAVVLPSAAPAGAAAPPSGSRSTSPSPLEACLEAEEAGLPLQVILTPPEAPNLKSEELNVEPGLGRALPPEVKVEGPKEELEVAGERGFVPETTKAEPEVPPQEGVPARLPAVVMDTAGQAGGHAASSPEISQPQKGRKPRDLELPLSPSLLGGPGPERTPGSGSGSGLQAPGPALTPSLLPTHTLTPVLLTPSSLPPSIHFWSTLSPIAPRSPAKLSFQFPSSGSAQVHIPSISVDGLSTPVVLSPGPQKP
Outline: as §1

[3] = molecular target: T3, GABPA (Homo sapiens, UniProt Q06546 1-454); settings: protein: recombinant; tags: N-terminal GST; dsDNA, one strand shown
T3 sequence: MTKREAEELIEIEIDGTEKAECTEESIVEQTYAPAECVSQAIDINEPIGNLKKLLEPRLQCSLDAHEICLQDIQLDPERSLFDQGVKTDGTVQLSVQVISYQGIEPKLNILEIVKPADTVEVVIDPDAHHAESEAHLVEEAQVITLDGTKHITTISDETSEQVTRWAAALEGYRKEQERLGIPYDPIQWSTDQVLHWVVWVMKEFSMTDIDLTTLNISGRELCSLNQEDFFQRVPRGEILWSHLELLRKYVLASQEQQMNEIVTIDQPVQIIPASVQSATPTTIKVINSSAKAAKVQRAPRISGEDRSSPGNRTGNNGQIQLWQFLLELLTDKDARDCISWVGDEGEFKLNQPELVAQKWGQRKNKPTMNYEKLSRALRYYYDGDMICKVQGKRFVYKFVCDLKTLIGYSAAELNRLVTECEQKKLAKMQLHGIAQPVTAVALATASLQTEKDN
Outline: as §1

[4] = molecular target: T4, ERG (Homo sapiens, UniProt P11308 1-479); settings: protein: recombinant; tags: N-terminal GST; dsDNA, one strand shown
T4 sequence: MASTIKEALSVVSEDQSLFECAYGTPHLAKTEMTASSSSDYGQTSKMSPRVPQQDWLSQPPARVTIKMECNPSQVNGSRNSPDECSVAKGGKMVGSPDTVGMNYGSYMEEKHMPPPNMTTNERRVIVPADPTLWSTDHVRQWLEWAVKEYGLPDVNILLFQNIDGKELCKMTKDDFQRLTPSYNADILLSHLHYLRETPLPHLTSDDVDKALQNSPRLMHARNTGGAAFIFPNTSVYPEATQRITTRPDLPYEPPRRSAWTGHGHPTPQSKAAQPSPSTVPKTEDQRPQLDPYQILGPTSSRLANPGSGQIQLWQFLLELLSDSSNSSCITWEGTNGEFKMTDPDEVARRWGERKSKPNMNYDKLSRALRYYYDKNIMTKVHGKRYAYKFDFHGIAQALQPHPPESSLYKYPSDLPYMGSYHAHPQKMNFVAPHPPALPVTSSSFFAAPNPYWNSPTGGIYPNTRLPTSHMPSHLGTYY
Outline: as §1

[5] = molecular target: ELF1 (Homo sapiens, UniProt P32519 1-619); settings: protein: recombinant; tags: N-terminal GST; dsDNA, one strand shown
Chain of ELF1 (P32519 whole entry): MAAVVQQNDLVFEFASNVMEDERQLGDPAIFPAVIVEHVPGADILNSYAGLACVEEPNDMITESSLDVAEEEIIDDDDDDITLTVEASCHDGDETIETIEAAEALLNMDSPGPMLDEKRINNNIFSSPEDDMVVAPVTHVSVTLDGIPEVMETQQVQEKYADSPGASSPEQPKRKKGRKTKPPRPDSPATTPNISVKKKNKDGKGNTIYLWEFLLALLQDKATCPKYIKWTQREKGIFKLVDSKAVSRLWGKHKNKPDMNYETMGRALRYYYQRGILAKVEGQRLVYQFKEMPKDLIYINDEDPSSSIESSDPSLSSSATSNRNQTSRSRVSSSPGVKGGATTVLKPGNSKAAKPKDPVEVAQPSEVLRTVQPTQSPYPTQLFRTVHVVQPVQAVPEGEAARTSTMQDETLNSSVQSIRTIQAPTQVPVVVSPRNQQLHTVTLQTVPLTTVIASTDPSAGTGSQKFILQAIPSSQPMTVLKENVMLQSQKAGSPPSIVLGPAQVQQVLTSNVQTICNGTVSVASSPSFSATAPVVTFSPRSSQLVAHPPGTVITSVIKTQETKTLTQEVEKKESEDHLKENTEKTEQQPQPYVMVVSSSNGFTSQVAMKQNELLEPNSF
Outline: as §1

[6] = molecular target: T5, EHF (Homo sapiens, UniProt Q9NZC4 1-300); settings: protein: recombinant; tags: N-terminal GST; dsDNA, one strand shown
T5 sequence: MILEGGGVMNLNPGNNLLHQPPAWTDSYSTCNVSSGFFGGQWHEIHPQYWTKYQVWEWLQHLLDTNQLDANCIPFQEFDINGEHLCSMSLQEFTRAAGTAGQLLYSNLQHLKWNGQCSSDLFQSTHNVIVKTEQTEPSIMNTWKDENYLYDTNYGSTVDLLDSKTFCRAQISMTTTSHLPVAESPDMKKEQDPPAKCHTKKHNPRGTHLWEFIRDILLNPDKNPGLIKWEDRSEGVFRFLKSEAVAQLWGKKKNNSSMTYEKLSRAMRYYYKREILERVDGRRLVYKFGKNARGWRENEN
Outline: as §1

[7] = molecular target: SPI1 (Homo sapiens, UniProt P17947 1-270); settings: protein: recombinant; tags: N-terminal GST; dsDNA, one strand shown
Outline: as §1

[8] = molecular target: SPIB (Homo sapiens, UniProt Q01892 1-262); settings: protein: recombinant; tags: N-terminal GST; dsDNA, one strand shown
Chain of SPIB (Q01892 whole entry): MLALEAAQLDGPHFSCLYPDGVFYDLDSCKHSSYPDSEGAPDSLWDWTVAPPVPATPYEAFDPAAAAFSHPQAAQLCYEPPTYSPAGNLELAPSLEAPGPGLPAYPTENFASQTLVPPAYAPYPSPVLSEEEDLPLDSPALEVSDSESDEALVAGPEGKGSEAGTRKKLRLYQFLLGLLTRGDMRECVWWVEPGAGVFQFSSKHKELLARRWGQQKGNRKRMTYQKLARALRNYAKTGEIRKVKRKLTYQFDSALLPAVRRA
Outline: as §1

[9] = molecular target: T6, ELK3 (Homo sapiens, UniProt P41970 1-407); settings: protein: recombinant; tags: N-terminal GST; dsDNA, one strand shown
T6 sequence: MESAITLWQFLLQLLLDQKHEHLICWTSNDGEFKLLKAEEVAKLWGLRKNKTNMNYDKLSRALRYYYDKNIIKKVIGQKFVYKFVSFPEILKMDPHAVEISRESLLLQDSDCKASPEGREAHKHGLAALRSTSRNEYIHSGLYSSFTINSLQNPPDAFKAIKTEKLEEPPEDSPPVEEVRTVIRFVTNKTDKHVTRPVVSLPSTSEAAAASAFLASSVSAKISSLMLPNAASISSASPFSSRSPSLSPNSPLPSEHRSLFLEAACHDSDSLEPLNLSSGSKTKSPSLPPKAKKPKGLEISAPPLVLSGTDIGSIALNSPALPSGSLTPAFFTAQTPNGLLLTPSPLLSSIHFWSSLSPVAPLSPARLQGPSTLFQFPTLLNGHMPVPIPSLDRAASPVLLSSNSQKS
Outline: as §1

[10] = molecular target: T7, FEV (Homo sapiens, UniProt Q99581 1-238); settings: protein: recombinant; tags: N-terminal GST; dsDNA, one strand shown
T7 sequence: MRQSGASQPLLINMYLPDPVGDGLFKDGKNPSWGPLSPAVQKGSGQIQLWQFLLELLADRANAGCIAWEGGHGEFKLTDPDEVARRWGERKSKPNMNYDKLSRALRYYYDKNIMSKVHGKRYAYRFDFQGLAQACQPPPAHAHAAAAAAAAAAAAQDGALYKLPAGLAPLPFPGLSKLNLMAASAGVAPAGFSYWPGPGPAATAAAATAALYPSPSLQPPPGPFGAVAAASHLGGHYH
Outline: as §1

[11] = molecular target: ETV5 (Homo sapiens, UniProt P41161 1-510); settings: protein: recombinant; tags: N-terminal GST; dsDNA, one strand shown
Chain of ETV5 (P41161 whole entry): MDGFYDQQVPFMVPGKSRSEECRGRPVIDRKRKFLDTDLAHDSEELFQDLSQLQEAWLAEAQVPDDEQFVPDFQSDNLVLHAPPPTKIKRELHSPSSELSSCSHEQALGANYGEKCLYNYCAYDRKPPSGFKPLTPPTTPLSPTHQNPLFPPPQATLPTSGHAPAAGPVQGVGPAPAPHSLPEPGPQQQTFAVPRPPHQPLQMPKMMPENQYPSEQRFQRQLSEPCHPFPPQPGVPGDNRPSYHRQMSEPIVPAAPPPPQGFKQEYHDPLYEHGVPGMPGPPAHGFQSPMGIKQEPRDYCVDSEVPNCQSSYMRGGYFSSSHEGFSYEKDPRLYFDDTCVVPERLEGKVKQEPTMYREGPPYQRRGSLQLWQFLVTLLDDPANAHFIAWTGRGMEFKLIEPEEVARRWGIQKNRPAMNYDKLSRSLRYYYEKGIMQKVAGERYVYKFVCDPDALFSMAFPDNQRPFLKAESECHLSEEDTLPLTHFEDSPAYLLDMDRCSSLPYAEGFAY
Outline: as §1

[12] = molecular target: HSF1 (Homo sapiens, UniProt Q00613 1-529); settings: protein: recombinant; tags: N-terminal GST; chain copies: 3; dsDNA, one strand shown
Chain of HSF1 (Q00613 whole entry): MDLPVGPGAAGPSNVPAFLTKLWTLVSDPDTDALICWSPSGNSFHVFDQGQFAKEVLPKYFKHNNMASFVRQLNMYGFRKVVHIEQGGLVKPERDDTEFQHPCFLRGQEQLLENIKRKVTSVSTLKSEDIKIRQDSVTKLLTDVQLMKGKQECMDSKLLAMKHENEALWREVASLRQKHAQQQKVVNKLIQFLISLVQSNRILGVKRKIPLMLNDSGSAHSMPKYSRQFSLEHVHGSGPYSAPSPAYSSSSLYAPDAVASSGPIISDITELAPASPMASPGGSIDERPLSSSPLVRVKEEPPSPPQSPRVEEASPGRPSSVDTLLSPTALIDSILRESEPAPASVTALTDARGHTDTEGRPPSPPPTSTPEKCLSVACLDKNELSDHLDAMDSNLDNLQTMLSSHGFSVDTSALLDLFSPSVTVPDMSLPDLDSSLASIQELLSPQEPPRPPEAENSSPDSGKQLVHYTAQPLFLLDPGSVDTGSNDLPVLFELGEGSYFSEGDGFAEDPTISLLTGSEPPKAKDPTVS
Outline: as §1

[13] = molecular target: T8, SPIC (Homo sapiens, UniProt Q8N5J4 1-248); settings: protein: recombinant; tags: N-terminal GST; dsDNA, one strand shown
T8 sequence: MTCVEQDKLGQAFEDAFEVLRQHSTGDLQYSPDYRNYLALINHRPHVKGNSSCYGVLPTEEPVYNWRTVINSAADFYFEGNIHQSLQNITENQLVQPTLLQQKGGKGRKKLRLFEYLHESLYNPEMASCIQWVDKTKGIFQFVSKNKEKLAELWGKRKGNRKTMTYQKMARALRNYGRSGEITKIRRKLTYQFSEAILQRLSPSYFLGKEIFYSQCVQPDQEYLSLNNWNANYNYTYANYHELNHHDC
Outline: as §1

[14] = molecular target: ELF4 (Homo sapiens, UniProt Q99607 1-663); settings: protein: recombinant; tags: N-terminal GST; dsDNA, one strand shown
Chain of ELF4 (Q99607 whole entry): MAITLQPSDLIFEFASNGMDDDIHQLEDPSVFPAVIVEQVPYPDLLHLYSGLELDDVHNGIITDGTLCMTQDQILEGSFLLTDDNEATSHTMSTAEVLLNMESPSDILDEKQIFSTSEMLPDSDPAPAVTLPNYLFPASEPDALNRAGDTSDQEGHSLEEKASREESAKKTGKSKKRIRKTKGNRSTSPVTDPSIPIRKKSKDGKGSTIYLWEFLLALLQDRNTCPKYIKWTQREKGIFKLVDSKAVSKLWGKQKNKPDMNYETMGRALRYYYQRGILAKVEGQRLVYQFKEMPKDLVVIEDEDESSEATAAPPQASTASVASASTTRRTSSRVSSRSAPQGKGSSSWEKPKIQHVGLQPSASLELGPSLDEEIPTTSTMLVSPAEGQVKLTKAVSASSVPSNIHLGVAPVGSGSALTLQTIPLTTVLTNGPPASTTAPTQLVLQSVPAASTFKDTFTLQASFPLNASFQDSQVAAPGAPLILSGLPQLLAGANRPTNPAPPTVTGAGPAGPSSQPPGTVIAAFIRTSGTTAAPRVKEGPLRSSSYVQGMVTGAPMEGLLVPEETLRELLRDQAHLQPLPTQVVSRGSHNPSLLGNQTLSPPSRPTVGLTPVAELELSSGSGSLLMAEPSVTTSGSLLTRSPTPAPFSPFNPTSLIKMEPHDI
Outline: as §1

[15] = molecular target: T9, ELK4 (Homo sapiens, UniProt P28324-2 1-405); settings: protein: recombinant; tags: N-terminal GST; dsDNA, one strand shown
T9 sequence: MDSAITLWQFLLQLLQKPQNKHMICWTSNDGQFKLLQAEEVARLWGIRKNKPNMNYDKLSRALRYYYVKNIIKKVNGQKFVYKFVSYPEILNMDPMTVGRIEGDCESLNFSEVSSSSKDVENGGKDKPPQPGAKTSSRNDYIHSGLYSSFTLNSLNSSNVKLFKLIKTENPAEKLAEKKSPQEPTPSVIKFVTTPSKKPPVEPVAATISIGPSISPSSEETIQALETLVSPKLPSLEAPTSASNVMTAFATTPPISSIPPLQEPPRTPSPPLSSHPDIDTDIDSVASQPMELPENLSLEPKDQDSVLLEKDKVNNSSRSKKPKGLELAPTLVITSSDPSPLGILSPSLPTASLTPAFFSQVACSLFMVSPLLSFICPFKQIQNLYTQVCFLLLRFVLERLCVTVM
Outline: as §1

[16] = molecular target: T10, ETV2 (Homo sapiens, UniProt O00321 1-342); settings: protein: recombinant; tags: N-terminal GST; dsDNA, one strand shown
T10 sequence: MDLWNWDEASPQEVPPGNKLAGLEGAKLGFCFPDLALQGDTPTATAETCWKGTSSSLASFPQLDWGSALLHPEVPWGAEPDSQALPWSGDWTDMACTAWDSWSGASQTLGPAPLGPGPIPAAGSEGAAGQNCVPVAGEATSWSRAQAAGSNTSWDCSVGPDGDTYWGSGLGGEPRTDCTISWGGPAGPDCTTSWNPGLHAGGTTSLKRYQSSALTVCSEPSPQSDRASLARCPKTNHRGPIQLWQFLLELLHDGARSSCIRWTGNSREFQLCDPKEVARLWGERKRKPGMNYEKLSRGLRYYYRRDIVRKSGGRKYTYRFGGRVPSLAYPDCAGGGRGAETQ
Outline: as §1

[17] = molecular target: T11, ELF3 (Homo sapiens, UniProt P78545 1-371); settings: protein: recombinant; tags: N-terminal GST; dsDNA, one strand shown
T11 sequence: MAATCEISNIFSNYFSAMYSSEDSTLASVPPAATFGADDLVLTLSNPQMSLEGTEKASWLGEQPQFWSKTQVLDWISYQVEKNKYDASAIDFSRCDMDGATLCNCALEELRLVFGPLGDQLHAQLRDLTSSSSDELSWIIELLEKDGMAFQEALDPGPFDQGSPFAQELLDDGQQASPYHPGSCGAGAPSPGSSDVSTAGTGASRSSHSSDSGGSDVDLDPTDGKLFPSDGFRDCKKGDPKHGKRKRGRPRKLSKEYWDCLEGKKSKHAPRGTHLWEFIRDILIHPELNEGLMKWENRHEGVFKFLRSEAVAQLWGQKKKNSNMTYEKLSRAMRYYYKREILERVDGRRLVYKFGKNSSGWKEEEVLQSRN
Outline: as §1

[18] = molecular target: CRX (Homo sapiens, UniProt O43186 1-299); settings: protein: recombinant; tags: N-terminal GST; dsDNA, one strand shown
Chain of CRX (O43186 whole entry): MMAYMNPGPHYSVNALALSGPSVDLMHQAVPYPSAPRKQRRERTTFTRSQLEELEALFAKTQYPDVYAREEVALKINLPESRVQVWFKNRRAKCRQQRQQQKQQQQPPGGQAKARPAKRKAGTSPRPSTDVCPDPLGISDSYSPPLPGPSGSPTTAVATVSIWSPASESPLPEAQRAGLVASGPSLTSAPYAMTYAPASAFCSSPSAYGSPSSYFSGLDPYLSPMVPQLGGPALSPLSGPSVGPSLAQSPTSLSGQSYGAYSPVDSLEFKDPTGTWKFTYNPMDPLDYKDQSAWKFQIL
Outline: as §1

[19] = molecular target: ETV1 (Homo sapiens, UniProt P50549 1-477); settings: protein: recombinant; tags: N-terminal GST; dsDNA, one strand shown
Chain of ETV1 (P50549 whole entry): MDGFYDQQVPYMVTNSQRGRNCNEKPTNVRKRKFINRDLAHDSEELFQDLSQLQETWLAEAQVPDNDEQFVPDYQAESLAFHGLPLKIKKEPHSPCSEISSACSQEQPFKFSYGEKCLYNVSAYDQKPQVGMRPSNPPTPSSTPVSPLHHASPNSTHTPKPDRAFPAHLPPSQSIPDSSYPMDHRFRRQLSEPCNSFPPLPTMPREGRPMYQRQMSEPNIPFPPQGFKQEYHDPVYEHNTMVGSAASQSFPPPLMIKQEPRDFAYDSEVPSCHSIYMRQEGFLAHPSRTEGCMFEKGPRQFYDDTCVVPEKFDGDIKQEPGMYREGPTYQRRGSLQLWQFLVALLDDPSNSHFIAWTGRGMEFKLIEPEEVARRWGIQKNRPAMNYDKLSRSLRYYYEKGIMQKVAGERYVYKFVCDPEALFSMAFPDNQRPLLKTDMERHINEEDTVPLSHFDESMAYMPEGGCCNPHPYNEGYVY
Outline: as §1

## ATTGGG
[1]
  binding signal: 1.23 fold enrichment (6-mer frequency, TF over GST control)
[2]
  binding signal: 1.24 fold enrichment (6-mer frequency, TF over GST control)
[3]
  binding signal: 1.33 fold enrichment (6-mer frequency, TF over GST control)
[4]
  binding signal: 1.13 fold enrichment (6-mer frequency, TF over GST control)
[5]
  binding signal: 1.21 fold enrichment (6-mer frequency, TF over GST control)
[6]
  binding signal: 1.24 fold enrichment (6-mer frequency, TF over GST control)
[7]
  binding signal: 1.25 fold enrichment (6-mer frequency, TF over GST control)
[8]
  binding signal: 1.26 fold enrichment (6-mer frequency, TF over GST control)
[9]
  binding signal: 1.17 fold enrichment (6-mer frequency, TF over GST control)
[10]
  binding signal: 1.13 fold enrichment (6-mer frequency, TF over GST control)
[11]
  binding signal: 1.26 fold enrichment (6-mer frequency, TF over GST control)
[12]
  binding signal: 1.06 fold enrichment (6-mer frequency, TF over GST control)
[13]
  binding signal: 1.26 fold enrichment (6-mer frequency, TF over GST control)
[14]
  binding signal: 1.19 fold enrichment (6-mer frequency, TF over GST control)
[15]
  binding signal: 1.18 fold enrichment (6-mer frequency, TF over GST control)
[16]
  binding signal: 1.13 fold enrichment (6-mer frequency, TF over GST control)
[17]
  binding signal: 1.22 fold enrichment (6-mer frequency, TF over GST control)
[18]
  binding signal: 1.22 fold enrichment (6-mer frequency, TF over GST control)
[19]
  binding signal: 1.2 fold enrichment (6-mer frequency, TF over GST control)

From paper PMC7862700, “An all-to-all approach to the identification of sequence-specific readers for epigenetic DNA modifications on cytosine”
